Our source for the Percent Effect values is ChEMBL document CHEMBL3988442, “University of Dundee, Small-Polar-MMV Screening Library” (2021).

For some assays here: Results with a measured potency or affinity are listed apart.

Holding throughout (set-up): scale not given: direction of the effect not stated beside the values
The target in assay [1] is Protein translocase subunit SecA (Escherichia coli (strain K12)) (UniProt P10408). The experiment in a line: Assay to Identify E. coli SecA ATPase Inhibitors. The format is functional. Particulars: 30 µM.
The target in assay [2] is T1, Ubiquitin-activating enzyme e1, putative (Leishmania donovani (strain BPK282A1)) (UniProt E9BSI1).
T1 sequence (whole entry): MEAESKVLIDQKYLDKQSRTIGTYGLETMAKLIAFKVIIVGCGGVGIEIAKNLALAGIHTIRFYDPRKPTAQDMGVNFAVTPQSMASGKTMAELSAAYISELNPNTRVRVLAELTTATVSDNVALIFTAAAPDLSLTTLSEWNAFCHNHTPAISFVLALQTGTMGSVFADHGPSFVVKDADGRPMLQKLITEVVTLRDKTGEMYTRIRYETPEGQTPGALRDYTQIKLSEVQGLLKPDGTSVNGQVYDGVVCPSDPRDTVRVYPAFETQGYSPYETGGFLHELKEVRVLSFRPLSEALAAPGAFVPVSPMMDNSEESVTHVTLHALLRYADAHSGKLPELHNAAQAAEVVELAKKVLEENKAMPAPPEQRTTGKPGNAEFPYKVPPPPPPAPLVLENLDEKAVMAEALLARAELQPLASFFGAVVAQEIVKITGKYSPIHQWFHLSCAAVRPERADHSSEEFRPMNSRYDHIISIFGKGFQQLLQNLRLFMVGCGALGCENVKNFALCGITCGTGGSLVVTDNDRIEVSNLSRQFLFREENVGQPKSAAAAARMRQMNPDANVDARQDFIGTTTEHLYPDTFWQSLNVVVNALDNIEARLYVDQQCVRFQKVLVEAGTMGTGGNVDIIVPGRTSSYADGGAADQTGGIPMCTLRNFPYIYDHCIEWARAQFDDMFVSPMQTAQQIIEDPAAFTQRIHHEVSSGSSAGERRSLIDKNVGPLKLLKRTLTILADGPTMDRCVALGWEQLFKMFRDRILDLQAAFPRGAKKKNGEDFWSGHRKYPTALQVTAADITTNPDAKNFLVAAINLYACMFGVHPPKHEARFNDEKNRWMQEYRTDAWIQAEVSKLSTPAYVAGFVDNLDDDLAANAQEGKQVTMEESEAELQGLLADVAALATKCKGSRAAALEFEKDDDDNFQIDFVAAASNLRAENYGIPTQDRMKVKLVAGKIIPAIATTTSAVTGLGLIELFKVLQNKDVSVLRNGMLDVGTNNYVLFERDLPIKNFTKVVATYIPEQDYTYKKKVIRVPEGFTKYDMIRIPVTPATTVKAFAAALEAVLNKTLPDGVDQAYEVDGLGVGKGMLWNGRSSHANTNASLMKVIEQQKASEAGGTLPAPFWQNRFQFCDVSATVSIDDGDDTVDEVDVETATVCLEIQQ
The experiment in a line: Leishmania donovani Ubiquitin Activating Enzyme (LdE1). Format: functional. Particulars: 30 µM.

In assay [3] the target is AMP-activated protein kinase, AMPK (Homo sapiens) (UniProt P54646+O43741+P54619+Q9UGJ0+Q9Y478+Q13131+Q9UGI9). The experiment in a line: AMP-dependent Kinase enzyme assay. An in vitro enzyme assay that detects ADP turnover that is directly proportional to AMPK activity. This uses naive AMPK that is activated during the assay with MK-8722. The format is functional. Particulars: 30 µM.

Assay [4] addresses Sialic acid-binding Ig-like lectin 9 (Homo sapiens) (UniProt Q9Y336). The experiment in a line: Hs-Siglec9 ALPHAscreen SOP 20170721. The settings on record: 10 µM.
A further assay has as its system Trypanosoma cruzi. The experiment in a line: Trypanosoma cruzi phosphomannomutase and mannose-1-phosphate guanylyltransferase assay. The settings on record: 10 µM. The format is functional.
In assay [5] the target is T2, Arginase-2, mitochondrial (Homo sapiens) (UniProt P78540).
T2 sequence (whole entry): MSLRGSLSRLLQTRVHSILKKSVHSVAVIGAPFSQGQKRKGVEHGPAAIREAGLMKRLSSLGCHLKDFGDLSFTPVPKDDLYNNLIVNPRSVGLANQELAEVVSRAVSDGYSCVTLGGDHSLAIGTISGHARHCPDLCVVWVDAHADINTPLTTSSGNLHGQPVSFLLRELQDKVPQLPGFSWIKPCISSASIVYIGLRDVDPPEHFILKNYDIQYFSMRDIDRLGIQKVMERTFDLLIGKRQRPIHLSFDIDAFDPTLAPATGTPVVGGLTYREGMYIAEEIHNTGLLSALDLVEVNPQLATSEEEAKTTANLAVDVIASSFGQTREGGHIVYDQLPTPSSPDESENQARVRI
The experiment in a line: in vitro enzyme assay to detect the production of urea directly proportional to the activity of Arginase II. Note: in the data most compounds retested in dose-response had high values. Format: functional. The settings on record: 33.3 µM.

Assay [6] concerns the target T3, Proteasome subunit beta (Trypanosoma cruzi) (UniProt O96673).
T3 sequence (whole entry): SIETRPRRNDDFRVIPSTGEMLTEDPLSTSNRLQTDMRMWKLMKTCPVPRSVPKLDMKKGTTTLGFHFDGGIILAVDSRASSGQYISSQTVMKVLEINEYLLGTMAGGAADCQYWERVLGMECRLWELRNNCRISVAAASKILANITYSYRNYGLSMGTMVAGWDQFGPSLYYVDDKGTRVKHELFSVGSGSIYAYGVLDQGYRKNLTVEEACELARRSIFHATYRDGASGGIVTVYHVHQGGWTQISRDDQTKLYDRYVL
The experiment in a line: Trypanosoma cruzi proteasome chymotrypsin-like activity (TcProtChymo) assay. Note: in the data most compounds retested in dose-response had high values. The format is functional. The settings on record: 9.37 µM.

A further assay is filed under the species Homo sapiens. The experiment in a line: To identify inhibition of the IFN signalling (Jak-Stat) pathway via expression of an eGFP reporter gene under the control of an IFN-stimulated response element (ISRE) containing MxA promoter. The format is functional. The settings on record: 30 µM.
Assay [7] has as its target T4, Tyrosyl-tRNA synthetase, putative (Trypanosoma cruzi (strain CL Brener)) (UniProt Q4DSP6).
T4 sequence (whole entry): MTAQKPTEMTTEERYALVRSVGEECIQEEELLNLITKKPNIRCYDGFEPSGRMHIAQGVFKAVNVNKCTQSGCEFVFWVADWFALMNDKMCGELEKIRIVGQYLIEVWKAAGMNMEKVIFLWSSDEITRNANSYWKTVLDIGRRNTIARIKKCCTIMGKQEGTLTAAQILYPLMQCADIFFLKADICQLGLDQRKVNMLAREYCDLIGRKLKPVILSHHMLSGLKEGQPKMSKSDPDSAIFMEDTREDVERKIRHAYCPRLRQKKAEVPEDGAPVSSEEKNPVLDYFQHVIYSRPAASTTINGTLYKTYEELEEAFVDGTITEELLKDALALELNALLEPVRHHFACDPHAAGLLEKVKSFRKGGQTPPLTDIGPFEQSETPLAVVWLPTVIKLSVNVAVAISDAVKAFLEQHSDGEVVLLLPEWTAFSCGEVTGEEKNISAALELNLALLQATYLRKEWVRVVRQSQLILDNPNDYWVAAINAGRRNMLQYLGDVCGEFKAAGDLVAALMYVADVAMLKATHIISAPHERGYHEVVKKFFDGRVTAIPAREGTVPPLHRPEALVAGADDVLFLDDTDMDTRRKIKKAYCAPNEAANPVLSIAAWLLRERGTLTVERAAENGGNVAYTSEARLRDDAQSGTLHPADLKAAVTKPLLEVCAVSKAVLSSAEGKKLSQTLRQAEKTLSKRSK
Nature of the assay: Trypanosoma cruzi tyrosyl tRNA synthetase (TcYRS) _High Tyrosine SOP. Note: in the data most compounds retested in dose-response had high values. The format is functional. Particulars: 30 µM.

Assay [8] addresses T4, Tyrosyl-tRNA synthetase, putative (Trypanosoma cruzi (strain CL Brener)). The experiment in a line: Trypanosoma cruzi tyrosyl tRNA synthetase (TcYRS) SOP. The format is functional. Particulars: 30 µM.
In assay [9] the target is Chromo domain-containing protein 1 (Saccharomyces cerevisiae (strain ATCC 204508 / S288c) (Baker's yeast)) (UniProt P32657). Nature of the assay: ScCHD-1 Enzyme Inhibition Assay. Note: in the data most compounds retested in dose-response had high values. Format: functional. Particulars: 30 µM.
Sequence of Chromo domain-containing protein 1 (Saccharomyces cerevisiae (strain ATCC 204508 / S288c) (Baker's yeast)) (P32657 whole entry, the tested form may be a part): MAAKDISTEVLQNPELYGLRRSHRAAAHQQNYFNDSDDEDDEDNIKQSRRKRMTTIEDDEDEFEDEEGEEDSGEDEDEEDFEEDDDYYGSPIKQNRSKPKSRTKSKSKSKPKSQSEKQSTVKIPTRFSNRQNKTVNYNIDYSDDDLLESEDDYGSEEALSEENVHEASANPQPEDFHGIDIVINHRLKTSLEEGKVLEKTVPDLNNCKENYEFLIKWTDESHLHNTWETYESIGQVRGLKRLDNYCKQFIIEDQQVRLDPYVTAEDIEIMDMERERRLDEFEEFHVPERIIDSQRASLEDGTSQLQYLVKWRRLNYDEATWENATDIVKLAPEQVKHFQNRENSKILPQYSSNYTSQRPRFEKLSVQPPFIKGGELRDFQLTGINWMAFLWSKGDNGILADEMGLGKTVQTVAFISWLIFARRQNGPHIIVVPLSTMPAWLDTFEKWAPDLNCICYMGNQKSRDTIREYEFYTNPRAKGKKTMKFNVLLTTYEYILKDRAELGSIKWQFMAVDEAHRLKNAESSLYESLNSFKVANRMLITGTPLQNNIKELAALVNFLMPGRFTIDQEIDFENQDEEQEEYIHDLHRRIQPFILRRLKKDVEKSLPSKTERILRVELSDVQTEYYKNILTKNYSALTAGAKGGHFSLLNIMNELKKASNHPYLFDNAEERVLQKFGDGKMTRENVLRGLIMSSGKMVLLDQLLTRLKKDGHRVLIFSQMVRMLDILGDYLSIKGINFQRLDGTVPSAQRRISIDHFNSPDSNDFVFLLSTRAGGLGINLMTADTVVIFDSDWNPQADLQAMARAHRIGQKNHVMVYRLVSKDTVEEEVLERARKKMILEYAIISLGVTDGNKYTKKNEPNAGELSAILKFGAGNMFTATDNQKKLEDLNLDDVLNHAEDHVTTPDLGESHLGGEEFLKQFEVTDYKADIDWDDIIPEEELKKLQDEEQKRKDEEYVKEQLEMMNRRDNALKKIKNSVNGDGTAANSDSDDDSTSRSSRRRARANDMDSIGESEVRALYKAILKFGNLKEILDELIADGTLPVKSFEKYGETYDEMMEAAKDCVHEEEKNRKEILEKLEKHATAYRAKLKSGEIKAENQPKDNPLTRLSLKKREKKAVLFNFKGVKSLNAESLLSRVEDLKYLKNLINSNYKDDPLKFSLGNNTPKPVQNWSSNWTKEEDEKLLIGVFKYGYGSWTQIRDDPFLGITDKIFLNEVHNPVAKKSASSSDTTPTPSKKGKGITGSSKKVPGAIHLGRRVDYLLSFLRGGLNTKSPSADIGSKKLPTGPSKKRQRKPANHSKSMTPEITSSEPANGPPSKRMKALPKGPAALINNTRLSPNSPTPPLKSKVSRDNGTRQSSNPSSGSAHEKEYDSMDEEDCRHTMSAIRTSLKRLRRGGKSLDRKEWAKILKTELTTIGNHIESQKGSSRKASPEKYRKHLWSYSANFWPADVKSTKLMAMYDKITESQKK

Sequence of Sialic acid-binding Ig-like lectin 9 (Homo sapiens) (Q9Y336 whole entry): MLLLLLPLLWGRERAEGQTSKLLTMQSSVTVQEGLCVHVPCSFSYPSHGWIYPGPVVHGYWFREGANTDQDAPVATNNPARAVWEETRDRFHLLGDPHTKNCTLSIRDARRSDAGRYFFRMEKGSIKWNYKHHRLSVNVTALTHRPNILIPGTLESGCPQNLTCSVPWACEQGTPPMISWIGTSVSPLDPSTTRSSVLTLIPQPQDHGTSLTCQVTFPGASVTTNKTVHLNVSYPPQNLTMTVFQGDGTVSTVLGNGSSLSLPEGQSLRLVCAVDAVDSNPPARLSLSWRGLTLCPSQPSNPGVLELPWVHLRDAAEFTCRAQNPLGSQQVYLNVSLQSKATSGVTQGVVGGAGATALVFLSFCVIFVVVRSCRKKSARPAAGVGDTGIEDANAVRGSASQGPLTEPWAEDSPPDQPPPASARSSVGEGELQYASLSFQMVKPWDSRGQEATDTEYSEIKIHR
Sequence of Protein translocase subunit SecA (Escherichia coli (strain K12)) (P10408 whole entry): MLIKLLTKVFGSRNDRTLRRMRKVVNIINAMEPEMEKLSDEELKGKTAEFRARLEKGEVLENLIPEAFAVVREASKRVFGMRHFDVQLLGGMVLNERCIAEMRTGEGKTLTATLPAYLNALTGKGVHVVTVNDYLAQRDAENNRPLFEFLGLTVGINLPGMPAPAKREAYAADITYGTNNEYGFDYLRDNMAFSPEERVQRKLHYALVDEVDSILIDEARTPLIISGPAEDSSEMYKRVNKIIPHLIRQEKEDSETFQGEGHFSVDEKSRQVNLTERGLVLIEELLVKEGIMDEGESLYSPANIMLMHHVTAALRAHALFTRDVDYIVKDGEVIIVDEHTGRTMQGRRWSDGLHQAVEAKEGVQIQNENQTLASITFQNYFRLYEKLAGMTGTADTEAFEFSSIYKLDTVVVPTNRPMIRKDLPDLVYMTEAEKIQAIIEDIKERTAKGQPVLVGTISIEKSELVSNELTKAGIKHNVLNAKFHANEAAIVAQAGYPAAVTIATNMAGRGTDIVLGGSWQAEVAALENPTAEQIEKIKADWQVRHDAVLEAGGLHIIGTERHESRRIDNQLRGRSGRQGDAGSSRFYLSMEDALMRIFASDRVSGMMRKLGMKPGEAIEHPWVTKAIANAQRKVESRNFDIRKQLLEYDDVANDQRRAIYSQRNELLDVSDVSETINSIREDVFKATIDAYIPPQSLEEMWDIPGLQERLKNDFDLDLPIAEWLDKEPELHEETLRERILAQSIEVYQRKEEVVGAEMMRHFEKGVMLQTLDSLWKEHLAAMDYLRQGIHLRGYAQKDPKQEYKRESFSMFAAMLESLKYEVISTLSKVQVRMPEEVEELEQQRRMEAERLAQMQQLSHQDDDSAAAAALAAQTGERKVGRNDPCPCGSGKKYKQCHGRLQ

With `CC(OCC(F)(F)F)C(=O)N1CCCCC1` (stereo not given), the Percent Effect was -5.31% in [1]; 0% in assay [2]; -0.316% in assay [3]; -2.51% in assay [4]; -0.783% in the assay with Trypanosoma cruzi; -2.27% in assay [5]. The Percent Effect was -1.77% in [6]; 19.4% in the assay filed under Homo sapiens; 1.07% in assay [7]; 2.5% in assay [8]; 0.868% in assay [9].

`Cc1cc(CN2CCN(C(=O)c3sccc3C(C)C)CC2)no1`: the Percent Effect in assay [1] was -1.68%; in assay [2], 2.6%; in assay [3], 4.01%; in assay [4], 0.935%; with Trypanosoma cruzi it was 4.41%; in assay [5] it was 4.84%. In addition, the Percent Effect is 1.86% in assay [6]; 5.54% in the assay filed under Homo sapiens; 2.86% in [7]; 7.06% in [8]; -3.8% in assay [9].

Turning to `Cc1ccc2oc(CNC(C)c3nnc4n3CCCC4)cc2c1` (stereo not given), the Percent Effect in assay [1] is -2.09%; in assay [2], -10.8%; in assay [3], -8.92%; in [4], -1.29%; in the assay with Trypanosoma cruzi, 0.781%; in [5], -2.5%. The Percent Effect in [6] is 10.6%; in the assay listed under Homo sapiens, 17.8%; in assay [7] it was 11.9%; in [8], 15.8%; in assay [9], 1.91%.

As to `O=C(C1CCCC1)N1CCN(Cc2nc(-c3ccco3)no2)CC1`, the Percent Effect in [1] was -5.54%; in assay [2], 13.5%; in assay [3], -5.37%; in assay [4], 16%; in the assay on Trypanosoma cruzi, 3.99%; in assay [5], -1.29%. Moreover, the Percent Effect was 3.23% in assay [6]; 19.1% in the assay filed under Homo sapiens; 4.95% in assay [7]; 15.8% in [8]; -4.84% in [9].

As for `Cc1cnn(CC2CN(CC(=O)Nc3sccc3C#N)CCO2)c1` (stereo not given), the Percent Effect in [1] was -4.12%; in [2] it was 7.89%; in assay [3] it was 0.0642%; in assay [4], 13%; in the assay on Trypanosoma cruzi it was 0.564%; in [5], 5.75%. In addition, the Percent Effect in assay [6] was 3.17%; in the assay listed under Homo sapiens it was 18.2%; in assay [7], 4.41%; in [8] it was 7.32%; in [9] it was -1.67%.

In the case of `CCn1c(CN2CCCN(C(=O)OC)CC2)nc2c(F)cccc21`, the Percent Effect is -2.85% in assay [1]; 15.8% in [2]; -5.17% in assay [3]; 7.02% in assay [4]; -3.95% with Trypanosoma cruzi; 8.81% in assay [5]. The Percent Effect in [6] is 9.69%; in the assay listed under Homo sapiens, -5.04%; in assay [7], 6.37%; in assay [8], 12.2%; in [9] it was -4.43%.

Consider `CCc1cc(C)c(C(=O)N2CCCC2CC(=O)c2cnn(C)c2)o1` (stereo not given), for which the Percent Effect in assay [1] was -1.93%; in assay [2], -1.27%; in [3], 169%; in assay [4] it was -0.655%; in the assay with Trypanosoma cruzi it was -1.13%; in assay [5], -1.5%. Besides, the Percent Effect in [6] was 7.03%; in the assay listed under Homo sapiens it was 7.3%; in assay [7], -1.04%; in assay [8], 0%; in assay [9], -4.62%.

As to `Cc1ccc(NC(=O)N2CCN(Cc3noc(C4CC4)n3)CC2)cc1`, the Percent Effect in assay [1] was -10.7%; in assay [2] it was -1.27%; in assay [3], 5.38%; in assay [4], -5.9%; in the assay on Trypanosoma cruzi, -3.38%; in [5], -4.09%. The Percent Effect in assay [6] is 10.1%; in the assay filed under Homo sapiens it was 10.8%; in assay [7], -1.04%; in [8] it was -5.06%; in assay [9], -24.6%.

Turning to `Cc1nc(C2CCCN(C(=O)c3scnc3C)C2)no1` (stereo not given), the Percent Effect in assay [1] is -3.05%; in assay [2], 6.94%; in [3], -13.5%; in [4], 8.6%; in the assay with Trypanosoma cruzi it was 4.76%; in assay [5], 1.77%. For the same compound, the Percent Effect in assay [6] is 14.2%; in the assay listed under Homo sapiens, -0.897%; in [7] it was -1.05%; in [8] it was 2.56%; in [9], -2.17%.

As for `Cc1ccc(CN(CCCn2ccnc2)Cc2c[nH]cn2)s1`, the Percent Effect in [1] is -8.11%; in assay [2], 9.46%; in [3], -4.5%; in assay [4] it was 6%; with Trypanosoma cruzi, 0%; in assay [5], 1.62%. The Percent Effect is 11.4% in assay [6]; 9.27% in the assay filed under Homo sapiens; 9.68% in assay [7]; 14.3% in assay [8]; -25.7% in assay [9].
